The values below come from PubChem BioAssay (NCI).

Experiment [1] is described as follows: NCI Yeast Anticancer Drug Screen. Data for the rad50 strain (AID 155).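 Further: 0% = growth of vehicle-only cultures of the same strain.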 As to conditions: S. cerevisiae rad50 strain growth inhibition; at 50.0 µM; hits give high values. In a few lines:
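Cells are treated with compound, grown, and their growth is then scored against vehicle-only cultures of the same repair-deficient yeast strain.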

Experiment [2] in a line: NCI Yeast Anticancer Drug Screen. Data for the mec2-1 strain (AID 157). As to conditions: S. cerevisiae mec2-1 strain, at 50.0 µM, hits give high values. In a few lines:
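Cells of the genetically defined mec2-1 yeast strain are incubated with test compound. Inhibition of growth is calculated against vehicle-treated controls.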

Experiment [3] in a line: NCI Yeast Anticancer Drug Screen. Data for the sgs1 mgt1 strain (AID 161).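 Further: 0% = growth of cultures given vehicle only.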 The conditions noted are these: S. cerevisiae sgs1 mgt1 strain, at 50.0 µM, hits give high values. In a few lines:
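Test agents were incubated with a DNA-repair-mutant yeast strain. Growth was then read and compared against vehicle-treated controls.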

Experiment [4] is described as follows: NCI Yeast Anticancer Drug Screen. Data for the cln2 rad14 strain (AID 165).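 Further: 0% = growth equal to vehicle treated cultures.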 As to conditions: S. cerevisiae cln2 rad14 strain, at 50.0 µM, hits give high values. In a few lines:
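The screen exposed genetically defined yeast (cln2 rad14) to test compounds and scored growth inhibition relative to vehicle-treated controls.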

The nature of experiment [5]: NCI Yeast Anticancer Drug Screen. Data for the bub3 strain (AID 167). As to conditions: S. cerevisiae bub3 mutant strain, at 50.0 µM, hits give high values. In a few lines: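 Part of a panel of yeast mutants defective in DNA damage repair or cell cycle regulation. Each strain is grown with compound, and inhibition is calculated relative to solvent-treated cultures.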

The nature of experiment [6]: NCI Yeast Anticancer Drug Screen. Data for the mlh1 rad18 strain (AID 175). As to conditions: S. cerevisiae mlh1 rad18 strain growth inhibition; at 50.0 µM; hits give high values. In a few lines: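 Compound-treated yeast growth, normalised to vehicle controls. Strain bears defined DNA repair mutations.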

SMILES strings stand for the structures. About 79,000 compounds went through this panel and 15% of them were active in at least one assay; those are over-represented in the sample as a whole. A number with no mark means an inactive call. Active and inactive are the calls of the source. No stated cut-off is given here; in the data, active means growth inhibition above about 70%; inactive means the rest.

As for `NCCCC(=O)NCCCC(=O)O`, the growth inhibition in experiment [1] is 19.9%; in experiment [2], -5.75%; in experiment [3], -2.25%; in experiment [4] it was -15.9%; in experiment [5], -6.75%; in experiment [6], 2%.

In the case of `O=C1C(=S)Nc2c(F)cccc21`, the growth inhibition is 21.6% in experiment [1]; 51.4% in experiment [2]; 24.2% in experiment [3]; 39.6% in experiment [4]; 29.6% in experiment [5]; 31.9% in experiment [6].

As for `CC(=O)Nc1ccc(S(=O)(=O)N/N=c2/sc3ccccc3n2C)cc1N`, the growth inhibition was -4.6% in experiment [1]; -2.7% in experiment [2]; -3.8% in experiment [3]; 15.2% in experiment [4]; -8.75% in experiment [5]; 3.2% in experiment [6].

As for `O=Nc1ccc(O)cc1Cc1ccccc1`, the growth inhibition in experiment [1] was -10.4%; in experiment [2], -5.95%; in experiment [3], -19.8%; in experiment [4] it was -5.3%; in experiment [5], 5.1%; in experiment [6], -1.5%.

Take `Cc1ccccc1N=C(N)NC#N`: the growth inhibition in experiment [1] is -14%; in experiment [2] it was -31.9%; in experiment [3], -15.1%; in experiment [4], -4.65%; in experiment [5], -13.2%; in experiment [6] it was -49.7%.

For `C[N+](C)(C)CC(=O)N/N=C(/CC(=O)CC(C1=C(O)c2ccccc2OC1)c1ccccc1)C(=O)Nc1cccc(Cl)c1` (centres undefined), the growth inhibition in experiment [1] was 58%; in experiment [2] it was 39.5%; in experiment [3] it was 27.7%; in experiment [4], 34.4%; in experiment [5], 28.4%; in experiment [6], 5.5%.

With `COc1cc(/C=C\C(=O)c2cccc([N+](=O)[O-])c2)cc(OC)c1OC`, the growth inhibition is 20.4% in experiment [1]; 30.1% in experiment [2]; 13.9% in experiment [3]; 12.5% in experiment [4]; 29.1% in experiment [5]; 20.7% in experiment [6].

For the molecule `CC(=O)Nc1ccc(C=O)s1`, the growth inhibition in experiment [1] was -0.65%; in experiment [2], 6%; in experiment [3], -15.4%; in experiment [4] it was -36.2%; in experiment [5], 1.65%; in experiment [6], -0.4%.

On to `CC(=O)[C@H]1CC[C@H]2[C@@H]3CC=C4C=CCC[C@]4(C)[C@H]3CC[C@]12C`, for which the growth inhibition was -6.3% in experiment [1]; 1% in experiment [2]; -3.55% in experiment [3]; -58.5% in experiment [4]; 8.4% in experiment [5]; 6.7% in experiment [6].

Regarding `CCOC(=O)Nc1n[nH]nc1Cl`, the growth inhibition in experiment [1] is -21.5%; in experiment [2], -10.1%; in experiment [3] it was 25.1%; in experiment [4] it was -20.9%; in experiment [5], -20.1%; in experiment [6] it was -12.7%.

As to `Fc1ccc(-c2ccc(F)cc2)cc1`, the growth inhibition is -18.6% in experiment [1]; -15.4% in experiment [2]; -12.1% in experiment [3]; -44.9% in experiment [4]; -6.8% in experiment [5]; -23.1% in experiment [6].

For `CCCC1(C)COC(C)(CCC)OC1` (centres undefined), the growth inhibition is -31.6% in experiment [1]; -8.3% in experiment [2]; -17.9% in experiment [3]; -34.4% in experiment [4]; -16.9% in experiment [5]; -0.45% in experiment [6].

For `CCCCCC1c2cc(O)ccc2OC1N1CCOCC1` (centres undefined), the growth inhibition was 49.2% in experiment [1]; 44.5% in experiment [2]; 47.5% in experiment [3]; 48.6% in experiment [4]; 46.7% in experiment [5]; 88.7% (active) in experiment [6].

For the molecule `COc1ccc(C(CC(=O)O)c2ccc(OC)cc2OC)cc1` (centres undefined), the growth inhibition in experiment [1] was -0.3%; in experiment [2] it was 0.8%; in experiment [3] it was 11.8%; in experiment [4], -24.5%; in experiment [5] it was 0.85%; in experiment [6] it was 6.95%.

On to `O=[N+]([O-])c1cccc(Cc2nc3ccccc3nc2-c2ccccc2)c1`, for which the growth inhibition in experiment [1] was 34.9%; in experiment [2] it was 18.2%; in experiment [3], 13.7%; in experiment [4] it was 4.1%; in experiment [5], 48.6%; in experiment [6] it was 37.7%.

Turning to `COc1ccc2c(c1OC(C)=O)C1=CC(OC(C)=O)=CCC13CCN(C)C3C2` (centres undefined), the growth inhibition in experiment [1] was 2.75%; in experiment [2] it was -0.15%; in experiment [3] it was -10.8%; in experiment [4] it was -4.7%; in experiment [5], -6.4%; in experiment [6], -0.15%.

With `Cc1ccc(C)c(NC(=O)C(=O)CC(=O)c2cccc3ccccc23)c1`, the growth inhibition is -15.8% in experiment [1]; -33.1% in experiment [2]; 2.05% in experiment [3]; 17.1% in experiment [4]; -20.8% in experiment [5]; -21.1% in experiment [6].

`CC1COC(c2ccc(Cl)cc2Cl)O1` (centres undefined): the growth inhibition was 8.35% in experiment [1]; -2.4% in experiment [2]; -1.1% in experiment [3]; 1.25% in experiment [4]; 2.75% in experiment [5]; -0.65% in experiment [6].

As for `CC(=O)c1c2c(cc3c1CC1(C3)Cc3cc4c(c(C(C)=O)c3C1)CCC4)CCC2`, the growth inhibition is -21.5% in experiment [1]; -31.4% in experiment [2]; -4% in experiment [3]; -5.45% in experiment [4]; -3.35% in experiment [5]; -30.6% in experiment [6].

`OC(c1ccccc1)(c1ccccc1)C1CC1`: the growth inhibition in experiment [1] is 6.2%; in experiment [2] it was -6.9%; in experiment [3] it was 1.6%; in experiment [4], 7%; in experiment [5], -19.2%; in experiment [6], 10.9%.

As for `c1ccc2c3[n+](ccc2c1)CCC[n+]1ccc2ccccc2c1-3`, the growth inhibition in experiment [1] is 75.1% (active); in experiment [2], 38%; in experiment [3] it was 85% (active); in experiment [4], 60%; in experiment [5], 18.3%; in experiment [6], 79% (active).

For the molecule `NC(CCSCC(F)F)C(=O)O` (centres undefined), the growth inhibition in experiment [1] was 19.4%; in experiment [2] it was 8.9%; in experiment [3] it was 3.95%; in experiment [4], 6.95%; in experiment [5], -22%; in experiment [6] it was 25.4%.

In the case of `S=C(NCc1cccc2ccccc12)Nc1ccccc1`, the growth inhibition in experiment [1] was -9.3%; in experiment [2], 7.8%; in experiment [3] it was 39%; in experiment [4], -27.5%; in experiment [5] it was 8.8%; in experiment [6], 20.9%.

`CCC(C)(O)Cc1ccccc1Cl` (centres undefined): the growth inhibition in experiment [1] is 30.1%; in experiment [2] it was 24.1%; in experiment [3], 21.9%; in experiment [4] it was 17.1%; in experiment [5] it was 7.2%; in experiment [6] it was 11.8%.

Take `COC(=O)c1ccc(SCCC(=O)CO)cc1`: the growth inhibition is 19.4% in experiment [1]; 15.9% in experiment [2]; -4.6% in experiment [3]; 5.35% in experiment [4]; 13% in experiment [5]; 23.9% in experiment [6].

`CS/N=C(\c1ccccc1)N(C)C`: the growth inhibition in experiment [1] is -23.9%; in experiment [2] it was -4.05%; in experiment [3], -1.45%; in experiment [4], -25.1%; in experiment [5], -1.6%; in experiment [6] it was 3.35%.

`NC(=S)/N=C/C1=C(O)CCCC1=O`: the growth inhibition was 2.05% in experiment [1]; 5.95% in experiment [2]; 16.4% in experiment [3]; 17% in experiment [4]; 14% in experiment [5]; 11.2% in experiment [6].

In the case of `CSc1nc(NC2OCC(O)C(O)C2O)c(Cl)c(=O)[nH]1` (centres undefined), the growth inhibition was -13.5% in experiment [1]; -2.1% in experiment [2]; 12.3% in experiment [3]; -4.15% in experiment [4]; 2.55% in experiment [5]; 0.75% in experiment [6].

As to `C(=N\C(/N=C/c1ccccc1)c1ccccc1)/c1ccccc1`, the growth inhibition in experiment [1] was 0.4%; in experiment [2], -4.8%; in experiment [3], -3.25%; in experiment [4], -43.8%; in experiment [5], 2.55%; in experiment [6], -6.2%.

With `Cn1c(N)c(NC(=O)CC#N)c(=O)n(C)c1=O`, the growth inhibition in experiment [1] is 20.9%; in experiment [2], 2.7%; in experiment [3] it was 27.3%; in experiment [4], 21%; in experiment [5], -9.85%; in experiment [6], 21.1%.

Turning to `C=C(C)CCCCCCCCC`, the growth inhibition in experiment [1] was -4.8%; in experiment [2], -5.8%; in experiment [3], 17.6%; in experiment [4], 1.4%; in experiment [5], 3%; in experiment [6] it was -3.25%.

As for `COc1ccc2c(c1C)OC(C)C2=O` (centres undefined), the growth inhibition in experiment [1] is 9.65%; in experiment [2], 5.05%; in experiment [3], -3.9%; in experiment [4], -21.1%; in experiment [5], -15.9%; in experiment [6], 0.7%.

With `COc1ccc(C(=O)/C=C/C(C)=C/C=N/N(C)c2ccccc2)cc1`, the growth inhibition in experiment [1] was 14%; in experiment [2], 18.4%; in experiment [3], -0.5%; in experiment [4] it was -39.9%; in experiment [5], 17.1%; in experiment [6], 17.8%.

Regarding `N#Cc1nc(CCCCCN2C(=O)c3ccccc3C2=O)oc1N`, the growth inhibition in experiment [1] was -8.9%; in experiment [2], 9.2%; in experiment [3], -23.1%; in experiment [4], -4.1%; in experiment [5], -28.6%; in experiment [6], -68.8%.

As to `CC(=O)N(CN1C(=O)CCC1C(=O)O)c1ccccc1Cl` (centres undefined), the growth inhibition in experiment [1] was 10.3%; in experiment [2] it was 14.4%; in experiment [3], -13.6%; in experiment [4] it was -4.35%; in experiment [5], -3.85%; in experiment [6], -40.5%.

Consider `Cc1noc(-c2ccccc2)c1N=Nc1ccccc1`, for which the growth inhibition in experiment [1] was 11.6%; in experiment [2], 12.1%; in experiment [3] it was 28.1%; in experiment [4], -34.2%; in experiment [5] it was 45.1%; in experiment [6], 28.5%.

Turning to `O=[N+]([O-])c1ccc(CCO)cc1`, the growth inhibition is -4.15% in experiment [1]; -26.1% in experiment [2]; -6.85% in experiment [3]; -15.4% in experiment [4]; -10.5% in experiment [5]; -4.6% in experiment [6].

Regarding `COC(=O)C(=O)c1c(-c2cccnc2)[nH]c2ccccc12`, the growth inhibition was 7.3% in experiment [1]; -7.1% in experiment [2]; 1.05% in experiment [3]; -9.05% in experiment [4]; 13.2% in experiment [5]; 4% in experiment [6].

On to `O=[N+]([O-])C(=C(N1CCCCC1)N1CCCCC1)/C(Cl)=C(\Cl)Br`, for which the growth inhibition is -31.5% in experiment [1]; 11.2% in experiment [2]; 2.7% in experiment [3]; -2% in experiment [4]; -7.15% in experiment [5]; -1.45% in experiment [6].
